We go through 15 molecules from PMC12136788.

The full ranking holds about 5,800 sequences; the median of “enrichment r” is about 0.54, and the highest 2% start at about 16. What follows is part of a selection rich in the highest values, with near analogues and random picks from the rest.

First the molecules themselves.
B1: chr2:1633339:1633490:-|3pUTR|ENSG00000130508|msi1|total|mutant (ssRNA)
RNA: GGGAGUUCUACAGUCCGACGAUCUUCAUAAGCCACAUUCCGAAACAGGUUUGCUUUCAGCUGUCACUUGCACACAUACUGCCCCGUUGUGAACCAAAUGUGAAAAAACCUCCUUCAUCCCAUUGUGUAUCUGAUACCUGCCGACAACAGAGGAUUGAGCAUCA
B2: ENSG00000147536:stop:overlap|stop_codon|ENSG00000147536|stop_codon|NA|stop_codon (ssRNA)
RNA: GGGAGUUCUACAGUCCGACGAUCUCCGCUACGUCCUCAGCAGCUACUUGCGGUGUCGCCUCAUGAAGUUCCCAAACCAGAUCUAGAUUCUUACGUGUUUCUGAGAGUGAGAGAACGACAAGAAAACAUACUGGUAGAACCAGACAACAGAGGAUUGAGCAUCA
B3: ENSG00000198589:be:win_3651|CDS|ENSG00000198589|bound_else_gene|NA|bound_elsewhere_windowed (ssRNA)
RNA: GGGAGUUCUACAGUCCGACGAUCCCUCACUAGAGAAACCAAAUUAAUUAAUGAUUGUCAUGGUAGUGUCUCUGAGGCUUCUUCUGAGCAAAAGAUUGCGAAGUUGGAUGUUUCCAAUGUUGCUACAGAUACUGAGAGGCUGGACAACAGAGGAUUGAGCAUCA
B4: chr17:18209558:18209659:+|3pUTR|ENSG00000091542|msi1|FALSE|unique (ssRNA)
RNA: GGGAGUUCUACAGUCCGACGAUCGGUAGCUUCUAUCCACUCAGAUCCUGGAAGGCAGCAAGGUUUUGUGGAUCUAGAUUCAUUAGGAAUGUCUUCUUGUCAGCCAGGCCAGGACCCGGGCUUGCCAAGAGCAGAGGCCCUCCCCAACAGAGGAUUGAGCAUCA
B5: chr19:14119889:14120036:-|3pUTR|ENSG00000105011|msi1|total|mutant (ssRNA)
RNA: GGGAGUUCUACAGUCCGACGAUCAGCAGACCCACUCCAGCUUUCUGGUGUCACAGGCGGGAAUGUCCGUCCGCCGGCCGACUCCGAUCCCAUUUCUGUCCUGCUCCCAGGAAGAUUCUCCGGUCCUCUUCAAUCCAGCAGCCCCAACAGAGGAUUGAGCAUCA
B6: ENSG00000165672:stop:overlap|stop_codon|ENSG00000165672|stop_codon|NA|stop_codon (ssRNA)
RNA: GGGAGUUCUACAGUCCGACGAUCCUCCUACGAUCAAGCCAAGUCCAGCUGCUUCCAAAGAGUACUUUCAGAAGGUAAAUCAGUAGAUCACCCAUGUGUAUCUGCACCUUCUCAACUGAGAGAAGAACCACAGUUGAAACCUGCCAACAGAGGAUUGAGCAUCA
B7: chr1:17068045:17068226:-|3pUTR|ENSG00000117115|msi1|FALSE|unique (ssRNA)
RNA: GGGAGUUCUACAGUCCGACGAUCCUCCUUCCACUGCCUUGACUUUCUUCCUUUUUAUUCCUGGUGCCAUCUGUCCAGGCAGCUAGACAAGAACUUGUUCGCCAGCAGCCAGAUUCAGGCCUUCCCAGGGGCAUAAUAAGUGACCAACAGAGGAUUGAGCAUCA
B8: chr19:14119889:14120036:-|3pUTR|ENSG00000105011|msi1|FALSE|unique (ssRNA)
RNA: GGGAGUUCUACAGUCCGACGAUCAGCAGACCCACUCCAGCUUUCUGGUGUCACAGGCGGGAAUGUUAGUUAGUAGGUAGACUUAGAUCCCAUUUCUGUCCUGCUCCCAGGAAGAUUCUUAGGUCCUCUUCAAUCCAGCAGCCCCAACAGAGGAUUGAGCAUCA
B9: chr20:50583650:50583751:+|3pUTR|ENSG00000196396|msi1|FALSE|unique (ssRNA)
RNA: GGGAGUUCUACAGUCCGACGAUCUUCCUAAGCCUGUUGCUGAAGUCAUUGUCGCUCAGCAAUAGGGUGCAGUUUUCCAGGAAUAGGCAUUUGCCUAAUUCCUGGCAUGACACUCUAGUGACUUCCUGGUGAGGCCCAGCCUGUCAACAGAGGAUUGAGCAUCA
B10: chr8:17644361:17644462:-|3pUTR|ENSG00000129422|msi1|FALSE|bound_elsewhere (ssRNA)
RNA: GGGAGUUCUACAGUCCGACGAUCCAACAUUGUGAUGUCAGUAUUUACUAAUCUACAUUCAGUGGCUGUACAAAUAACAGCUGUAGUAAGAAGAGAUUCAGGAUGCUAGAGGUGAAUAUUUGGGUCAUUUACAUGUACACUACACAACAGAGGAUUGAGCAUCA
B11: chr15:44665791:44665971:-|CDS|ENSG00000229474|control|control|control (ssRNA)
RNA: GGGAGUUCUACAGUCCGACGAUCGAUCUGUUUGUUCUGGAAUACGUGUAUGUGGGAAGUUGAAUCAUCAGACACUAGCUACAUAGACUAUGUUUACAGGGAUCCAGAGAGUCUGAAGACAUUUCUUAUGCCUUUAUAUAUUGGCAACAGAGGAUUGAGCAUCA
B12: chr4:75800632:75800752:+|CDS|ENSG00000138768|unk|total|mutant (ssRNA)
RNA: GGGAGUUCUACAGUCCGACGAUCAAACAACUGAUUGAGAAGAGGAUUGGCAAAGAGAAUUUCACCGAGAAACCCGGAUUUAUCCGCAAACAUGAGUUGUAUUCCAGAGCAUCUCAGAAACCCCAGCCAAACUUUCCCAGUCCACAACAGAGGAUUGAGCAUCA
B13: chr3:45095346:45095568:-|CDS|ENSG00000163814|control|control|control (ssRNA)
RNA: GGGAGUUCUACAGUCCGACGAUCAAACAGAGCCGCAAGUUUGUCCCUGGCUGUUUCGUGUGUCUAGAAUCUCGGACCUGCAGUAGCAACCUCACCCUGACAUCUGGCUCCAAACACAAAAUCUCCUUCCUUUGUGAUGAUCUGCAACAGAGGAUUGAGCAUCA
B14: chr1:17407970:17408071:-|3pUTR|ENSG00000179051|msi1|total|mutant (ssRNA)
RNA: GGGAGUUCUACAGUCCGACGAUCGGGUACCGUUCUGCUGACCCAGCUCCCUUCCGUCACGUUUGCUUGGCUCUGGUACCAAACCGUUGGGAUUACCGAAGAGUCCCCUUCCUUGCGUGUCAGCACGGAUGCUGUGACUGCCACCAACAGAGGAUUGAGCAUCA
B15: chr9:19276226:19276327:+|CDS|ENSG00000137145|unk|total|mutant (ssRNA)
RNA: GGGAGUUCUACAGUCCGACGAUCCUUUGUCGCCGCUGGUCUCACUGACACAUCUACUCUUUUGGAUCAAGAAAUAAAUCGUUCCGAUACUAAGUCAACUGGACCUAAAGCUCCAAUUACAGACAUUGCCAUUAUUAUCAAAUCCAACAGAGGAUUGAGCAUCA

The test deals with MSI1 full-length (mouse, UniProt Q61474 1-362). The test can be described thus: nsRBNS (natural sequence RNA bind-n-seq); RBNS binding buffer (assumed for nsRBNS): 25 mM Tris pH 7.5, 150 mM KCl, 3 mM MgCl2, 0.01% Triton X-100, 500 ug/ml BSA, 20 U/ml SUPERase-In, 4 C; UNK is unkempt and MSI1 is Musashi-1; names of the RNAs are library labels; protein concentration not given here; high values mean tight binding.
MSI1 full-length, sequence (Q61474 whole entry): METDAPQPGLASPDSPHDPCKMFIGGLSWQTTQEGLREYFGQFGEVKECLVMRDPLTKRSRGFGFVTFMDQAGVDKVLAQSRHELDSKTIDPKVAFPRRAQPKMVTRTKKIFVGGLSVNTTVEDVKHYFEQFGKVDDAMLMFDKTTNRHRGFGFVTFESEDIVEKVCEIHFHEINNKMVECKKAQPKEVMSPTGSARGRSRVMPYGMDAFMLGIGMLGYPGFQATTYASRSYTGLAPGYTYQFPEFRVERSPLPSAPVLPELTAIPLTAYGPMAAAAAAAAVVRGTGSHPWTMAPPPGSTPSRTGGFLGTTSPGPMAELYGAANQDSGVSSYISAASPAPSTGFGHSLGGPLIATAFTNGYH
On to B1, for which the binding signal was found to be 0.388 enrichment R.

B2: the binding signal was found to be 26.3 enrichment R.

As for B3, the binding signal turned out to be 0.605 enrichment R.

Consider B4, for which the binding signal was 1.93 enrichment R.

For B5, the binding signal amounted to 0.641 enrichment R.

B6 registered a binding signal of 0.684 enrichment R.

For the molecule B7, the binding signal was determined as 0.526 enrichment R.

For the molecule B8, the binding signal was 38.2 enrichment R.

For the molecule B9, the binding signal amounted to 0.237 enrichment R.

With B10, the binding signal turned out to be 0.442 enrichment R.

Molecule B11 yielded a binding signal of 0.282 enrichment R.

As to B12, the binding signal worked out at 0.541 enrichment R.

The molecule B13 returned a binding signal of 0.476 enrichment R.

Regarding B14, the binding signal was found to be 0.479 enrichment R.

For the molecule B15, the binding signal came to 0.315 enrichment R.
